Active and inactive are the calls of the source.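 Rule for the calls: active = signal falls with dose and the fitted half-maximal concentration is at most twice the highest valid tested dose; inconclusive = flat fit with a moderate signal drop, or unreliable fit; inactive = opposite effect, flat near zero, or potency past limit.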

Chain of PglD acetyltransferase (Campylobacter jejuni) (O86157 1-203): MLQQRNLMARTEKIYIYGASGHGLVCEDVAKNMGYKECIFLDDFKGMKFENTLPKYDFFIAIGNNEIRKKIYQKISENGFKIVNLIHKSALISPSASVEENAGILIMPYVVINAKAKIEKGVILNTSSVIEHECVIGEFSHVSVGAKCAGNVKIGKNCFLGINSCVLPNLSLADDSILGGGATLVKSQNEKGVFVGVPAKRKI

The test addresses PglD acetyltransferase (Campylobacter jejuni) (UniProt O86157). The test is described as follows: PglD acetyltransferase inhibitors, dose response, biochemical, DTNB absorbance, Campylobacter jejuni, cherry-picked samples (AID 624110). The conditions noted are these: purified C. jejuni PglD, DTNB absorbance 412 nm; series mostly up to 19.5 µM.
Consider `CC(C)NC(=O)N(C)C[C@@H]1Oc2ccc(NC(=O)Cc3cn(C)c4ccccc34)cc2C(=O)N([C@H](C)CO)C[C@H]1C`, for which the outcome was inactive.
The value for `CC=Cc1ccc2n(c1=O)C[C@@H]1[C@@H](CO)[C@H](C(=O)NCCOC)[C@H]2N1Cc1nccs1` (mixture of isomers) was “inactive”.
Turning to `CO[C@H]1CN(C)C(=O)c2cc(NC(C)=O)ccc2OC[C@@H](C)NC[C@@H]1C`, the molecule was called inactive.
As for `O=C(N[C@H]1C=C[C@@H](CC(=O)N2CCCCC2)O[C@H]1CO)c1ccc2c(c1)OCO2`, the molecule was called inactive.
As for `O=C(C[C@@H]1C[C@@H]2c3cc(NC(=O)NC4CCCCC4)ccc3O[C@@H]2[C@@H](CO)O1)NCc1cccnc1`, the entry is “inactive”; as for `CCC(=O)Nc1ccc2c(c1)OC[C@@H](C)N(Cc1ccccn1)C[C@@H](C)[C@H](OC)CN(C)C2=O`, “inactive”.
`C/C=C/c1cnc2c(c1)C(=O)N([C@@H](C)CO)C[C@H](C)[C@@H](CN(C)C(=O)c1cccnc1)O2`: the molecule was called inactive.
For the molecule `CO[C@@H]1CN(C)C(=O)c2ccc(NS(C)(=O)=O)cc2OC[C@@H](C)N(C(=O)C2CCOCC2)C[C@H]1C`, the molecule was called inactive.
Consider `COCC#Cc1cnc2c(c1)C(=O)N([C@@H](C)CO)C[C@H](C)[C@@H](CN(C)C(=O)C1CCC1)O2`, for which the molecule was classed as inactive.
`C[C@H]1CN([C@@H](C)CO)C(=O)c2cccc(NC(=O)Nc3ccccc3)c2O[C@H]1CN(C)C`: the molecule was called inactive.
As for `CC(=O)N[C@H]1CC[C@H](CC(=O)NCc2ccc(Cl)cc2)O[C@H]1CO`, the entry is “inactive”; as for `O=C(C[C@@H]1CC[C@H]2[C@@H](COC[C@H](O)CN2C(=O)Nc2cccc(F)c2)O1)NCc1ccccc1F`, “inactive”; as for `C[C@@H]1CN([C@@H](C)CO)C(=O)c2cc(NC(=O)Nc3ccc(F)cc3)ccc2O[C@@H]1CN(C)CC1CCCCC1`, “inactive”.
The value for `O=C(C[C@@H]1CC[C@@H]2[C@H](COC[C@@H](O)CN2Cc2ccc(F)cc2)O1)N1CCc2ccccc2C1` was “inactive”; that for `Cc1noc(C)c1NC(=O)Nc1cccc2c1O[C@H](CN(C)C(=O)Nc1cccc3ccccc13)[C@@H](C)CN([C@H](C)CO)C2=O` was “inactive”.
`COc1ccc(C#Cc2cnc3c(c2)C(=O)N([C@@H](C)CO)C[C@H](C)[C@H](CN(C)CC2CCCC2)O3)cc1`: the outcome was inactive.
